About 83,000 compounds went through this panel and 20% of them were active in at least one assay; those are over-represented in the sample as a whole.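 Single-dose data. Exposure time 48 hours. Values below 10 considered active.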 The source made the active and inactive calls.
How the values were obtained:
Test in all cases: NCI-60 one-dose screen, 48 h (100 = growth as untreated, 0 = no growth, -100 = all killed)
Details in all cases: 10 µM unless noted
T-47D breast = test system: T-47D breast
BT-549 breast = test system: BT-549 breast
MDA-MB-435 melanoma = test system: MDA-MB-435 melanoma
SW-620 colon = test system: SW-620 colon
MCF7 breast = test system: MCF7 breast
HCT-116 colon = test system: HCT-116 colon
HCC-2998 colon = test system: HCC-2998 colon
KM12 colon = test system: KM12 colon

Measured: growth

S=C(c1ccc2c(c1)OCO2)N1CCN(c2cccc(Cl)c2)CC1
active: MDA-MB-435 melanoma -37.7% | SW-620 colon 4.12% | MCF7 breast -0.55% | HCC-2998 colon -13.1%
inactive: T-47D breast 11.6% | BT-549 breast 52.4% | HCT-116 colon 13.7% | KM12 colon 12.6%

O=C(CCCCCCN1CC(=O)N2[C@H](c3ccc(Br)cc3)c3[nH]c4ccccc4c3C[C@@H]2C1=O)NO
inactive: BT-549 breast 55.1% | MDA-MB-435 melanoma 26.2% | SW-620 colon 20.4% | MCF7 breast 28.4% | HCT-116 colon 14.8% | HCC-2998 colon 67.5% | KM12 colon 60.9%
active: T-47D breast 9.61%

O=C(Nc1ccccc1[N+](=O)[O-])c1ccc(Cl)c(Cl)c1
inactive: T-47D breast 54.9% | BT-549 breast 85.6% | MDA-MB-435 melanoma 102% | SW-620 colon 97.9% | MCF7 breast 52% | HCT-116 colon 95% | HCC-2998 colon 110% | KM12 colon 96.8%

CSC(SC)=C(C#N)c1nc2ccccc2s1
inactive: T-47D breast 33.2% | BT-549 breast 13.1% | MDA-MB-435 melanoma 76.5% | SW-620 colon 81.5% | MCF7 breast 47.3% | HCT-116 colon 14.2% | HCC-2998 colon 82.2% | KM12 colon 58.3%

Cc1cn(-c2cc(NC(=O)c3cncc(C#Cc4c(N)ncc5ccc(F)cc45)c3)cc(C(F)(F)F)c2)cn1
inactive: T-47D breast 65.8% | BT-549 breast 86.4% | MDA-MB-435 melanoma 36.6% | SW-620 colon 33.3% | MCF7 breast 31.5% | HCT-116 colon 19.4% | HCC-2998 colon 77.4% | KM12 colon 14.1%

COc1cc(OC)c(/C=C/C(=O)c2c(O)cc(OC)c(C3CCN(C)CC3)c2OC)c(OC)c1
active: T-47D breast -74.5% | BT-549 breast -6.55% | MDA-MB-435 melanoma -87.9% | SW-620 colon -83.8% | MCF7 breast -86.1% | HCT-116 colon -100% | HCC-2998 colon -94.5% | KM12 colon -62%

Oc1c(CN2CCCC2)cc(CSCc2ccccc2)c2cccnc12
inactive: BT-549 breast 28.5% | MDA-MB-435 melanoma 21.2% | SW-620 colon 13.6% | HCC-2998 colon 34.8% | KM12 colon 20.1%
active: T-47D breast -3.02% | MCF7 breast 8.46% | HCT-116 colon 7.5%

Nc1nc(NC(=O)Nc2ccc(C(=O)O)cc2)nn1-c1ccc(S(N)(=O)=O)cc1
inactive: T-47D breast 102% | BT-549 breast 91.3% | MDA-MB-435 melanoma 98.2% | SW-620 colon 87.7% | MCF7 breast 98.7% | HCT-116 colon 95.4% | HCC-2998 colon 107% | KM12 colon 89.6%

C/C=C(\C)C(=O)N[C@H]1C(O)C[C@]2(C)C3CC[C@@]4(C)C(CC[C@@H]4C(C)N(C)C)C3CCC2C1O (some centres not stated)
active: MDA-MB-435 melanoma -22.2% | HCT-116 colon 3.85%
inactive: T-47D breast 37.6% | BT-549 breast 88.9% | SW-620 colon 12.9% | MCF7 breast 28.6% | HCC-2998 colon 59.7% | KM12 colon 28.7%

COc1ccc(/C=C/C(c2cc(OC)c(OC)c(OC)c2)n2ccnc2)cc1O (configuration not stated)
active: MDA-MB-435 melanoma -25.6%
inactive: T-47D breast 40.6% | BT-549 breast 44.3% | SW-620 colon 17.4% | MCF7 breast 17.9% | HCT-116 colon 16.7% | HCC-2998 colon 77% | KM12 colon 29%

O=C(O)/C=C/C(=O)Nc1cccc(Cn2nnc3cc(Cl)c(Cl)cc32)c1
inactive: T-47D breast 93.2% | BT-549 breast 80.1% | MDA-MB-435 melanoma 106% | SW-620 colon 96.3% | MCF7 breast 89% | HCT-116 colon 96.9% | HCC-2998 colon 112% | KM12 colon 109%

Cc1cc2c(cc1C)N(C(=O)CCl)CC(=O)N2
inactive: T-47D breast 15.6% | BT-549 breast 18.9% | MDA-MB-435 melanoma 54.9% | MCF7 breast 19.6% | HCC-2998 colon 71.6% | KM12 colon 60.2%
active: SW-620 colon -48.2% | HCT-116 colon -10.9%

CSC1=Nc2c(c(C)c(-c3ccccc3)n2CCCC(=O)O)C2=NC(=O)C[C@H](C)N12
inactive: T-47D breast 113% | BT-549 breast 105% | MDA-MB-435 melanoma 102% | SW-620 colon 102% | MCF7 breast 88.8% | HCT-116 colon 101% | HCC-2998 colon 104% | KM12 colon 97.1%

CCc1n(Cc2ccc3ccccc3n2)cc[n+]1Cc1ccc2ccccc2n1
inactive: BT-549 breast 13.4% | MDA-MB-435 melanoma 14% | SW-620 colon 38.5% | MCF7 breast 13.5% | HCT-116 colon 35% | HCC-2998 colon 27.3% | KM12 colon 12.2%
active: T-47D breast -3.68%

O=C1/C=C/[C@@H](O)[C@@H]2C[C@@H](O)C[C@H]2/C=C/CCC[C@H](CCO)O1
active: T-47D breast -17.8% | BT-549 breast 8.06% | MDA-MB-435 melanoma 9.98% | SW-620 colon -46% | MCF7 breast -17.1% | HCT-116 colon -62.5% | HCC-2998 colon 1.71% | KM12 colon -54.3%

Fc1ccc2[nH]cc(-c3nc(-c4c[nH]c5ccncc45)cs3)c2c1
active: T-47D breast -30.3% | MDA-MB-435 melanoma -75.3% | SW-620 colon -63.5% | MCF7 breast -46.7% | HCT-116 colon -85.6% | HCC-2998 colon -74.3% | KM12 colon -67.1%
inactive: BT-549 breast 70%

COc1cc(OC)cc(-c2ccc(-c3ccc(C(=N)N)o3)o2)c1
active: MDA-MB-435 melanoma -27.5% | SW-620 colon 2.04% | MCF7 breast 8.92% | HCT-116 colon -8.08% | HCC-2998 colon -36.8%
inactive: T-47D breast 49.3% | BT-549 breast 85.8% | KM12 colon 17.6%

CC1(C)N=C(N)N=C(N)N1c1cccc(CCc2ccccc2)c1
inactive: T-47D breast 37.7% | BT-549 breast 42.4% | MDA-MB-435 melanoma 47.5% | SW-620 colon 27.4% | MCF7 breast 23.8% | HCT-116 colon 19.8% | KM12 colon 21.9%
active: HCC-2998 colon 2.34%

CC1=C(C(=O)Nc2nc(-c3ccc(Cl)cc3)cs2)[C@H](c2ccc(O)cc2)NC(=O)N1
inactive: T-47D breast 70.5% | BT-549 breast 90.4% | MDA-MB-435 melanoma 101% | SW-620 colon 102% | MCF7 breast 101% | HCT-116 colon 95.4% | HCC-2998 colon 108% | KM12 colon 96.9%

CCOC(=O)c1[nH]c2c(c1C)-c1[nH]c(=O)c(S(=O)(=O)c3ccccc3)cc1SC2
inactive: BT-549 breast 32.7% [100 µM] | MDA-MB-435 melanoma 24.2% [100 µM] | SW-620 colon 49.1% [100 µM] | MCF7 breast 28.2% [100 µM] | HCT-116 colon 24.9% [100 µM] | HCC-2998 colon 75.1% [100 µM] | KM12 colon 28.1% [100 µM]
active: T-47D breast 1.66% [100 µM]

COc1cccc(CCNc2ncnc3c2ncn3Cc2nnc3c4ccccc4c(Cl)nn23)c1
inactive: T-47D breast 48.5% | BT-549 breast 47.8% | MDA-MB-435 melanoma 57.5% | SW-620 colon 57.4% | MCF7 breast 63% | HCT-116 colon 39.6% | HCC-2998 colon 91.9% | KM12 colon 80%

Cc1ccc2nc(/C(C#N)=C(/CCCO)NC(Cc3ccccc3)C(=O)OCc3ccccc3)[nH]c(=O)c2c1 (configuration not stated)
active: HCC-2998 colon -12.5%
inactive: T-47D breast 93% | BT-549 breast 94.2% | MDA-MB-435 melanoma 89.5% | SW-620 colon 110% | MCF7 breast 99.8% | HCT-116 colon 96.9% | KM12 colon 109%

Clc1c(Cl)[n+](Cc2ccc3ccccc3c2)cn1Cc1ccc2ccccc2c1
active: T-47D breast -3.8% | BT-549 breast -69.5% | MDA-MB-435 melanoma -31.4% | HCT-116 colon 7.02% | KM12 colon -67.6%
inactive: SW-620 colon 34.4% | MCF7 breast 11.8% | HCC-2998 colon 16%

O=S(=O)(Nc1cc(Sc2cccc3cccnc23)c(O)c2ccccc12)c1ccccc1
active: T-47D breast -26% | SW-620 colon -67.8% | MCF7 breast -54.6% | HCT-116 colon -15.2%
inactive: BT-549 breast 31.4% | MDA-MB-435 melanoma 11.3% | HCC-2998 colon 36.9% | KM12 colon 13.6%

O=C1/C(=C\c2cccc3nccnc23)SC(=S)N1CCc1ccc(O)cc1
inactive: T-47D breast 82.5% | BT-549 breast 96% | MDA-MB-435 melanoma 97.4% | SW-620 colon 101% | MCF7 breast 94.4% | HCT-116 colon 92% | HCC-2998 colon 116% | KM12 colon 97.1%

COc1ccc(Cn2cc3c(c2-c2ccccc2)CCc2cnoc2-3)cc1
active: MDA-MB-435 melanoma 3.43% | HCT-116 colon 0.167% | KM12 colon 0.62%
inactive: T-47D breast 64.7% | BT-549 breast 45.3% | SW-620 colon 18.3% | MCF7 breast 14.6% | HCC-2998 colon 12.5%

O=C(Cc1ccccc1)Nc1cccc(N=Cc2ccccc2O)c1
inactive: T-47D breast 91.8% | BT-549 breast 115% | MDA-MB-435 melanoma 97.8% | SW-620 colon 109% | MCF7 breast 94.4% | HCT-116 colon 108% | HCC-2998 colon 106% | KM12 colon 98.1%

COC(=O)c1nc(-c2ccccc2)oc1S(=O)(=O)NCC(c1ccc(Cl)cc1)N1CCOCC1 (configuration not stated)
inactive: T-47D breast 53.5% | BT-549 breast 56% | MDA-MB-435 melanoma 64.8% | SW-620 colon 18.7% | MCF7 breast 31.7% | HCT-116 colon 62.2% | HCC-2998 colon 121% | KM12 colon 89%

CC1C=CC(OC(=O)C(C)(O)CCC(O)(C(=O)OC2CC(O)C(C(C)C)CC2(C)O)C(C)C)(C(C)C)CC1 (configuration not stated)
active: T-47D breast -47.1% [4.63 µM] | BT-549 breast -81% [4.63 µM] | MDA-MB-435 melanoma -92% [4.63 µM] | SW-620 colon -67.8% [4.63 µM] | MCF7 breast -67.6% [4.63 µM] | HCT-116 colon -40% [4.63 µM] | HCC-2998 colon -72.8% [4.63 µM] | KM12 colon -77.4% [4.63 µM]
